In PubChem BioAssay:
The source made the active and inactive calls.

How the values were obtained:
[1] = compounds binding Alexa647 anti-His antibody – biochemical, small-molecule microarray, 635 nm fluorescence, artefact control for SMM control protein annotation, primary screen (AID 1128); conditions: higher = more signal;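 further: score merges feature fluorescence with signal-to-noise for each printed compound spot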
[2] = system: Human papillomavirus type 1a E7 protein (residues 1-88); assay: HPV1a E7 small-molecule binders, primary screen, biochemical, small-molecule microarray, residues 1-88, 635 nm (AID 1129); conditions: small-molecule microarray binding, fluorescence 635 nm; higher = more signal
[3] = biological target: Focal adhesion kinase 1 (Homo sapiens) (UniProt Q05397); assay: PTK2 protein binding on printed compound slides – biochemical, small-molecule microarray, 635/667 nm fluorescence, BSA, DTT, primary screen (AID 1130); conditions: 635 nm fluorescence, higher = more signal;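 further: composite of spot emission at 667 nm and signal to noise over triplicate slides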
Focal adhesion kinase 1 (Homo sapiens), sequence (Q05397 whole entry, looked up): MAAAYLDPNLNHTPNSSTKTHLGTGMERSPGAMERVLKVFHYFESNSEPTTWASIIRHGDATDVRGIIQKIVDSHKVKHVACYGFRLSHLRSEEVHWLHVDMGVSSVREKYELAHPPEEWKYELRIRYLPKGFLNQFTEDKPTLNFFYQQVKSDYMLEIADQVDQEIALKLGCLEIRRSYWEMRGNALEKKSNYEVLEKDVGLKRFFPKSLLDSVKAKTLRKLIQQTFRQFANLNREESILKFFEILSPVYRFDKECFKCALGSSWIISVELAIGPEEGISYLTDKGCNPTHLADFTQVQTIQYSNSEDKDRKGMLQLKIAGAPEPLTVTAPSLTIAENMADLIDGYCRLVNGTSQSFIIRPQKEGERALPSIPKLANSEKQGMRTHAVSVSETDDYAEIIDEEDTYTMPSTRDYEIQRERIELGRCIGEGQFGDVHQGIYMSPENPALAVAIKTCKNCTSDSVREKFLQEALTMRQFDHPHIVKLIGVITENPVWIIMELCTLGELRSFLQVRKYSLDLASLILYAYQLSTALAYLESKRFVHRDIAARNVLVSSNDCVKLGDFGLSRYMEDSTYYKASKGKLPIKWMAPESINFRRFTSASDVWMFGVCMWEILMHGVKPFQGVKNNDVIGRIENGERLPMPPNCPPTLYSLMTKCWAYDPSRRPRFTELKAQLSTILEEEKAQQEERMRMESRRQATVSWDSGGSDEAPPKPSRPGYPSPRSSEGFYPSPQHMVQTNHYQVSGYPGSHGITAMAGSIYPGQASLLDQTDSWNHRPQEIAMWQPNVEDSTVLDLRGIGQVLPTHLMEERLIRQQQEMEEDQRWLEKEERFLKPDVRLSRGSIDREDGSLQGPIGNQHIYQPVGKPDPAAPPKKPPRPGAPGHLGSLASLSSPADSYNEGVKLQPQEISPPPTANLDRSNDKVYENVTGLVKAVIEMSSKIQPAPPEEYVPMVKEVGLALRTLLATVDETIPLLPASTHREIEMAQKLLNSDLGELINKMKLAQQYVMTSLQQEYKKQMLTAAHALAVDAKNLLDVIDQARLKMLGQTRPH

[4] = system: Fibrinogen (Alexa647-labelled); assay: Alexa647-fibrinogen binding to printed small molecules – biochemical, small-molecule microarray, 635/667 nm fluorescence, artefact control for SMM control-protein annotation, profiling panel (AID 1131); conditions: fibrinogen-A647 binding fluorescence, higher = more signal;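 further: z-score merges 667 nm fluorescence with per-spot signal-to-noise over triplicate slides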
[5] = biological target: Follistatin (Homo sapiens) (UniProt P19883); assay: FST protein binding to printed compounds – biochemical, small-molecule microarray, 635/667 nm fluorescence, primary screen (AID 1132); conditions: 635 nm fluorescence, higher = more signal
Follistatin (Homo sapiens), sequence (P19883 whole entry, looked up): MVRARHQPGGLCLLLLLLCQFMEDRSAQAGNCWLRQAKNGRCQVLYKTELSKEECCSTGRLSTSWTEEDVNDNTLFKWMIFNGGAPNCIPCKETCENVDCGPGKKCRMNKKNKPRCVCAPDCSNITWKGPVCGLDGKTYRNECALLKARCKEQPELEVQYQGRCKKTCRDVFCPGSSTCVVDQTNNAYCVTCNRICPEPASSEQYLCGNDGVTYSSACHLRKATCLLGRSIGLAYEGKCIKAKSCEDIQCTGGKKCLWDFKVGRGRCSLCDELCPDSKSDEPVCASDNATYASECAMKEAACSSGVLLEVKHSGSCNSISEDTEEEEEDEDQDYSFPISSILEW

[6] = biological target: Fibroblast growth factor 2 (Homo sapiens) (UniProt P09038); assay: basic fibroblast growth factor binding to printed compounds – biochemical, small-molecule microarray, 635/667 nm fluorescence, primary screen (AID 1133); conditions: FGF2, fluorescence 635/667, higher = more signal
Fibroblast growth factor 2 (Homo sapiens), sequence (P09038 whole entry, looked up): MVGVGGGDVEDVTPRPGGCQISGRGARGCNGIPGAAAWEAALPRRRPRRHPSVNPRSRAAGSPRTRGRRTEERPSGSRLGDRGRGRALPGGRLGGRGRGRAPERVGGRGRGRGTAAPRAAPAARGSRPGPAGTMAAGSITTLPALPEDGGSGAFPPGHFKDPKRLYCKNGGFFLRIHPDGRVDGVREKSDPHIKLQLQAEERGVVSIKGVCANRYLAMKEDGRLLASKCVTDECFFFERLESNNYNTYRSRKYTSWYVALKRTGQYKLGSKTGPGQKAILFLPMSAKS

[7] = JC-1 mitochondrial potential readout, lung cancer cells – cell-based, A549, JC-1 fluorescence, basal, 24 h, 100 nL, profiling panel (AID 1138); conditions: higher = more signal;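 further: A549 lung adenocarcinoma cells under basal conditions with no added stimulus; test concentration not given here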
[8] = system: Lefty1; assay: Lefty1 protein binding to printed compounds – biochemical, small-molecule microarray, 635/667 nm fluorescence, primary screen (AID 1139); conditions: fluorescence 635/667, higher = more signal
[9] = system: wheat germ agglutinin (Triticum aestivum), Alexa647-labelled; assay: Alexa647-WGA lectin binding to printed small molecules – biochemical, small-molecule microarray, 635/667 nm fluorescence, artefact control for SMM control-protein annotation, profiling panel (AID 1140); conditions: WGA-A647 binding, 635 nm fluorescence, higher = more signal;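 further: score merges 667 nm feature emission with signal to noise over triplicate slides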
[10] = biological target: Luciferin 4-monooxygenase (Photinus pyralis) (UniProt P08659); assay: inhibition of purified Photinus pyralis luciferase – biochemical, luminescence, purified enzyme, 2006 set, primary screen (AID 1141); conditions: purified firefly luciferase, SteadyGlo luminescence, 30 min; higher = more signal, called active from +8 up or from −8 down;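 further: cell-free assay with purified firefly luciferase at 100 ng per well in PBS; test concentration not given here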
Luciferin 4-monooxygenase (Photinus pyralis), sequence (P08659 whole entry, looked up): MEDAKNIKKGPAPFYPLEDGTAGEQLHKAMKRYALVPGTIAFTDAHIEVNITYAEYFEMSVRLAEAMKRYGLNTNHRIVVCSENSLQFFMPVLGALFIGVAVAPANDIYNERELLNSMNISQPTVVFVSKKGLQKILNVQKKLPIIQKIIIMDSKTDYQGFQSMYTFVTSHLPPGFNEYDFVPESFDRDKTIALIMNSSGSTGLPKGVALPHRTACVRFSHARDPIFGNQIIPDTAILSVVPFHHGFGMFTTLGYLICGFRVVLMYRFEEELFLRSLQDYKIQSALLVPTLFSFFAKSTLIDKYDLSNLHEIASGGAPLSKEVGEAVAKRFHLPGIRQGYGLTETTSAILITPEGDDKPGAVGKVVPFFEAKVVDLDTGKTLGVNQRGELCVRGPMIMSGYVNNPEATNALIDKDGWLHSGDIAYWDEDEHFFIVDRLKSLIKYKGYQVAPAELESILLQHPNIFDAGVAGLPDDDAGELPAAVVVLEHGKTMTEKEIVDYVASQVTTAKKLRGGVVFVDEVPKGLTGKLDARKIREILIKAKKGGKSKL

SMILES | composite z-score [1] | composite z-score [2] | composite z-score [3] | composite z-score [4] | composite z-score [5] | composite z-score [6] | z-score [7] | composite z-score [8] | composite z-score [9] | z-score [10]
CCCNC(=O)[C@@H]1c2ccccc2C(=O)N(c2ccc(C)cn2)[C@H]1c1ccc(CO)cc1 | 0.63 | -0.38 | 0.14 | -0.367 | 0.316 | 0.398 | -0.307 | -0.981 | -0.273 | 0.544 (inactive)
CCOC(=O)[C@H](CC(C)C)NC(=O)CCC1CC(OC(=O)NCc2cccc3ccccc23)CC2(CCCC(COC(=O)NCCc3ccccc3OC)O2)O1 (stereo not given in full) | 1.02 | 1.12 | 0.0969 | 0.949 | 0.583 | 0.485 | 0.041 | 1.5 | 0.225 | 0.755 (inactive)
COc1ccc(O[C@H]2C=C[C@@H](c3ccccc3)O[C@@H]2COC(=O)CCC(C)=NO[C@@H](C)c2cc(-c3c(C)cc(C)cc3C)no2)cc1 | -0.566 | -0.23 | -0.174 | -0.223 | -1.32 | -0.848 | 0.67 | -0.773 | -0.204 | 1.21 (inactive)
[N-]=[N+]=NCc1ccccc1C[C@]1(C(=O)NCc2ccccc2)N=C(c2ccc(OCCCO)cc2)O[C@H]1c1ccccc1N=[N+]=[N-] | 1.99 | 1.17 | 1.54 | 0.967 | 0.931 | 1.49 | -0.711 | -0.875 | 0.285 | -4.08 (inactive)
Cc1ccc(S(=O)(=O)N[C@@H]2COC(=O)[C@H](C)COC(=O)CC=C[C@H]2C)cc1 | -0.419 | -0.0268 | -0.232 | -0.305 | 1.35 | 0.98 | 0.26 | 1.38 | -0.277 | -0.181 (inactive)
COc1ccc(CCNC(=O)[C@@H]2c3ccccc3C(=O)N(c3ccc(C)cn3)[C@H]2c2ccc(CO)cc2)cc1 | 0.315 | 0.469 | -0.34 | -2.21 | -0.25 | -0.609 | -0.61 | -1.17 | -0.293 | 0.85 (inactive)
CC(=O)OC[C@H]1O[C@@H](ON=C[C@@H](C)[C@H](OCc2ccccc2)C(C)C)[C@H](OC(C)=O)[C@@H](OC(C)=O)[C@@H]1OC(C)=O | 0.133 | -0.19 | -0.0838 | -0.562 | -1 | 0.225 | 1.32 | -0.207 | -0.0716 | 0.0242 (inactive)
COC(=O)CC=C[C@@H](C)[C@@H](C=NO[C@@H](C)c1cc(-c2c(C)cc(C)cc2C)no1)OC | 0.525 | -1.06 | -0.688 | -1.47 | -0.732 | -1.35 | -0.542 | -1.43 | -1.03 | 0.973 (inactive)
[N-]=[N+]=Nc1ccccc1C[C@@]1(C(N)=O)N=C(c2ccc(OCCCO)cc2)O[C@@H]1c1ccccc1 | 0.42 | 1.02 | 0.645 | -0.367 | 0.283 | -0.403 | -0.971 | -1.27 | 0.402 | -3.86 (inactive)
O=C1C[C@@H](O)[C@@H](O)[C@@H]2[C@@H]3C(=O)N(C4CCCCC4)C(=O)[C@@H]3CC[C@H]12 | 0.335 | 0.949 | 0.329 | 0.583 | 0.525 | 0.521 | -0.338 | 0.422 | 0.103 | -0.163 (inactive)
CCOC(=O)C1=CC[C@H]2C(=O)N(CC)C(=O)[C@@H]12 | 0.299 | 0.775 | -0.0436 | 0.775 | 0.269 | 0.218 | -1.1 | 0.443 | 0.433 | 1.69 (inactive)
CCN1C(=O)[C@H]2[C@H]3[C@H](O)[C@H](O)CC(=NOCC=C(C)CCC=C(C)C)[C@H]3CC[C@H]2C1=O | 0.918 | 1.1 | 0.123 | 0.0065 | 1.26 | 1.51 | -0.298 | 1.58 | -0.207 | -0.279 (inactive)
CO[C@@H]1COC(=O)CC=C[C@@H](C)[C@@H]2C=C[C@@H](O)[C@@H](COC(=O)CC=C[C@H]1C)O2 | 0.235 | -0.912 | -0.0662 | -1.24 | 1.33 | 1.1 | -0.443 | 1.47 | -0.38 | -2.29 (inactive)
C[C@@H](c1ccccc1)N1C(=O)[C@H]2[C@H]3[C@H](O)[C@H](O)CC(=NNC(=O)OCc4ccccc4)[C@H]3CC[C@H]2C1=O | 0.496 | -0.387 | -0.048 | 0.253 | -0.351 | 0.0573 | -0.118 | -0.211 | -0.105 | 0.502 (inactive)
CN(C)CCCNC(=O)[C@@H]1c2ccccc2C(=O)N(Cc2cc(F)cc(C(F)(F)F)c2)[C@H]1c1ccc(CO)cc1 | 0.77 | 1.07 | -0.0288 | 0.216 | 1.28 | 0.309 | -0.00183 | -0.271 | 0.039 | 0.0764 (inactive)
CC[C@@H](c1ccccc1)n1c(=O)n2n(c1=O)[C@H]1[C@H](O)[C@@H]3O[C@@H]3C(=NOCC=C(C)CCC=C(C)C)[C@H]1CC2 | 0.592 | 1.1 | 0.301 | 0.417 | 0.708 | 0.55 | 0.0549 | 1.25 | 0.359 | -0.726 (inactive)
O=C1O[C@@H](c2ccccc2)[C@@H](c2ccccc2)N2[C@@H](c3ccccc3OCCO)[C@]3(C(=O)Nc4ccc(C#CCCO)cc43)[C@@H](C(=O)O)[C@H]12 | 2.14 | 1.18 | 0.459 | 0.923 | 0.89 | 0.598 | -0.406 | 1.37 | 0.365 | -0.703 (inactive)

SMILES | composite z-score [1] | composite z-score [2] | composite z-score [3] | composite z-score [4] | composite z-score [5] | composite z-score [6] | z-score [7] | composite z-score [8] | composite z-score [9] | z-score [10]
CCCCC(=C=CC[C@H](O)c1ccccc1OCCO)C[C@H](O)COCc1ccccc1 | -1.29 | -0.138 | 0.329 | -0.256 | 0.103 | 0.189 | 0.544 | -0.0107 | -0.142 | -0.676 (inactive)
COc1ccc([Si](C)(C)[C@H]2[C@H](CCO)O[C@@]3(C(=O)N(Cc4cccc(NC(=O)[C@H](C)O)c4)c4ccccc43)[C@@H]2C)cc1 | 1.75 | 1.15 | 0.598 | 0.83 | 1.11 | 0.684 | -0.598 | 1.23 | 0.23 | -0.208 (inactive)
C=COC[C@H]1CN2[C@@H](CC[C@@H](C)[C@@H]2c2ccc(Br)cc2)C(=O)O1 | 1.25 | 0.394 | 0.0351 | 0.673 | 0.504 | 0.706 | 0.587 | 0.51 | 0.276 | -2.84 (inactive)
COC(=O)[C@@H]1CCCN1C(=O)[C@@H](C)CO | 0.933 | 1.16 | 0.21 | 0.868 | 0.473 | 0.723 | -1.29 | 0.29 | 1.15 | 0.09 (inactive)
CO[C@@H]1COC(=O)CC=C[C@@H](C)COC(=O)[C@H](COCc2ccccc2)NC(=O)CC=C[C@H]1C | -0.105 | -1.04 | -0.765 | -1.55 | 1.24 | 1.73 | -0.378 | 1.57 | -0.672 | -0.336 (inactive)
CN(C)C(=O)[C@@]1(Cc2ccccc2)N=C(c2ccc(OCCCO)cc2)O[C@H]1c1ccccc1CN=[N+]=[N-] | 3.27 | 1.25 | 0.254 | 1.02 | 1.37 | 1.18 | 1.97 | 0.485 | 1.25 | -0.088 (inactive)
C#C[C@@H]1Oc2ccccc2S(=O)(=O)N2CCC[C@H]12 | 0.104 | -0.283 | 0.193 | -0.635 | 0.562 | 0.155 | -0.273 | 0.0495 | -0.249 | -0.0351 (inactive)
CC(C)OC(=O)C=C1C[C@@H](c2ccc(C#N)cc2)O[C@@H](c2ccc(C#N)cc2)O1 | 1.48 | 1.22 | 0.704 | 0.978 | 1.31 | 0.267 | -0.356 | 0.48 | 0.972 | -0.178 (inactive)
CN1C(=O)C2C=CC(C(O)c3ccc(I)cc3)N(NC(=O)OC(C)(C)C)C2C1=O (stereo not given) | 0.131 | 1.25 | 0.739 | 0.974 | 0.669 | -0.0956 | -0.317 | -0.119 | 0.743 | 0.607 (inactive)
COc1ccc(OC[C@H]2Cc3c(-c4ccccc4)nc4c(c3CO2)CN(CCOc2ccccc2)CC4)cc1 | 1.78 | 0.928 | 0.169 | 0.811 | 0.923 | 0.596 | 0.774 | 1.25 | 0.387 | -0.356 (inactive)
COC(=O)CC=C[C@H](C)[C@H](CO)NS(=O)(=O)c1ccc(C)cc1 | 0.422 | 0.447 | 0.265 | 0.466 | 0.525 | 0.621 | -0.655 | 0.701 | -0.037 | -0.54 (inactive)
O=C1[C@H]2[C@H]3[C@H](O)[C@H](O)CC(=NOC[C@@H](O)COCc4ccco4)[C@@H]3CC[C@H]2C(=O)N1c1ccc(F)cc1F | -0.0634 | 0.126 | -0.358 | -0.313 | 0.532 | 0.646 | -0.808 | 0.59 | -0.385 | 1.03 (inactive)
COc1cccc([C@@H]2Oc3ccc(Br)cc3C(=O)[C@H]2O)c1 | 0.26 | 0.615 | 0.586 | 0.946 | 0.453 | 0.267 | 1.08 | 0.732 | 0.282 | -3.5 (inactive)
C=CC[C@@H]1C=C[C@H](ON=C[C@@H](OC)[C@H](C)C=CCC(=O)OC)[C@@H](CO)O1 | -0.179 | 0.296 | 0.191 | -0.613 | 0.234 | 0.13 | -0.019 | 0.566 | -1.06 | 0.191 (inactive)
COc1ccc(O[C@H]2C=C[C@@H](c3ccccc3)O[C@@H]2COC(=O)CCC(C)=NOC(C)CN2CCCCc3nc(C)c(C)cc32)cc1 (stereo not given in full) | 4.16 | -0.303 | 0.214 | -0.78 | 0.0731 | -0.442 | 0.752 | -0.214 | 0.878 | 0.731 (inactive)
COc1ccc(COC(=O)NN=C2C[C@@H](O)[C@@H](O)[C@@H]3[C@@H]4C(=O)N(c5ccc(F)cc5F)C(=O)[C@@H]4CC[C@@H]23)cc1 | 0.257 | -0.769 | 0.0141 | 0.794 | -0.409 | -0.0007 | -0.604 | -0.291 | 0.744 | 0.506 (inactive)
